# Assay results as given in PubChem BioAssay (NCI).
# About 79,000 compounds went through this panel and 15% of them were active in at least one assay; those are over-represented in the sample as a whole. Values without a mark were called inactive. The source made the active and inactive calls. Cut-off read from the data, not from the text of the source: active = growth inhibition above about 70%; inactive = the rest.
# Columns and labels:
# [1] = NCI Yeast Anticancer Drug Screen. Data for the rad52 strain (AID 147);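 note: 0% = growth of vehicle-treated control cultures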; details: S. cerevisiae rad52 mutant growth inhibition, stronger effect = higher value
# Summary of the method: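 Yeast strain carrying a DNA damage repair alteration was exposed to test compounds. Growth inhibition was measured relative to vehicle-treated controls.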
# [2] = NCI Yeast Anticancer Drug Screen. Data for the wt1 strain (AID 149);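 note: 0% = growth of vehicle-treated wt1 cultures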; details: S. cerevisiae wt1 strain (SPY 50644) growth inhibition, stronger effect = higher value
# Summary of the method: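 Each compound is tested on wt1 yeast and the loss of growth versus vehicle gives the inhibition value.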
# [3] = NCI Yeast Anticancer Drug Screen. Data for the rad50EPP+ strain (AID 151);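 note: 0% = growth of vehicle-treated control cultures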; details: S. cerevisiae rad50 mutant strain, stronger effect = higher value
# Summary of the method: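 Yeast strain carrying rad50 alteration (rad50EPP+) exposed to compounds; growth inhibition measured relative to vehicle-treated controls.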
# [4] = NCI Yeast Anticancer Drug Screen. Data for the mgt1 strain (AID 153); details: S. cerevisiae mgt1 mutant growth inhibition, stronger effect = higher value
# Summary of the method: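 Yeast mgt1 strain (DNA repair/cell-cycle alteration panel) exposed to compounds; growth inhibition measured relative to vehicle-treated controls.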
# [5] = NCI Yeast Anticancer Drug Screen. Data for the rad50 strain (AID 155);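 note: 0% = growth of vehicle-only cultures of the same strain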; details: S. cerevisiae rad50 strain growth inhibition, stronger effect = higher value
# Summary of the method: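 Vehicle-treated cultures provide the reference for the growth inhibition reported for compound-exposed, repair-deficient yeast.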
# [6] = NCI Yeast Anticancer Drug Screen. Data for the mec2-1 strain (AID 157); details: S. cerevisiae mec2-1 strain, stronger effect = higher value
# Summary of the method: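 mec2-1 yeast strain, carrying an alteration in DNA damage repair or cell cycle control, was exposed to compounds; growth inhibition was measured relative to vehicle-treated controls.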
# [7] = NCI Yeast Anticancer Drug Screen. Data for the rad14 strain (AID 159);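 note: 0% = growth of vehicle-treated control cultures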; details: S. cerevisiae rad14 strain growth inhibition, stronger effect = higher value
# Summary of the method: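 Inhibition of growth is reported for a repair-deficient yeast mutant following compound treatment, calculated relative to cultures that received vehicle.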
# [8] = NCI Yeast Anticancer Drug Screen. Data for the sgs1 mgt1 strain (AID 161);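 note: 0% = growth of cultures given vehicle only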; details: S. cerevisiae sgs1 mgt1 strain, stronger effect = higher value
# Summary of the method: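 Growth of a repair-deficient yeast mutant was monitored after compound treatment and expressed as inhibition relative to vehicle-treated cultures.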
# [9] = NCI Yeast Anticancer Drug Screen. Data for the CLN2oe strain (AID 163);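 note: 0% = growth of vehicle-only control cultures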; details: S. cerevisiae CLN2oe strain, stronger effect = higher value
# Summary of the method: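 Yeast cells carrying a defined cell-cycle control alteration were exposed to test compounds. Growth inhibition was scored against vehicle-treated control cultures.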
# [10] = NCI Yeast Anticancer Drug Screen. Data for the cln2 rad14 strain (AID 165);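 note: 0% = growth equal to vehicle treated cultures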; details: S. cerevisiae cln2 rad14 strain, stronger effect = higher value
# Summary of the method: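 Yeast carrying cln2 and rad14 alterations (cell cycle control and DNA damage repair) were exposed to compounds. Growth inhibition was measured against vehicle-treated controls.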
# [11] = NCI Yeast Anticancer Drug Screen. Data for the bub3 strain (AID 167); details: S. cerevisiae bub3 mutant strain, stronger effect = higher value
# Summary of the method: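 Mutant yeast screening strain plus compound; vehicle-treated cultures serve as the 0% inhibition reference.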
# [12] = NCI Yeast Anticancer Drug Screen. Data for the wt2 strain (AID 169); details: S. cerevisiae wt2 strain growth inhibition, stronger effect = higher value
# Summary of the method: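 Yeast cells were exposed to test compounds, and growth inhibition was measured relative to vehicle-treated controls.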
# [13] = NCI Yeast Anticancer Drug Screen. Data for the mlh1 strain (AID 171);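 note: 0% = growth of vehicle-treated control cultures of the same strain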; details: S. cerevisiae mlh1 strain growth inhibition, stronger effect = higher value
# Summary of the method: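 Yeast carrying a defined genetic alteration in DNA damage repair or cell cycle control were exposed to test compounds. Growth inhibition was measured relative to vehicle-treated controls.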
# [14] = NCI Yeast Anticancer Drug Screen. Data for the sgs1 strain (AID 173);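 note: 0% = growth of vehicle-only control cultures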; details: S. cerevisiae sgs1 mutant, stronger effect = higher value
# Summary of the method: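 Yeast mutant strains carrying defined defects in DNA damage repair or cell cycle control were exposed to test compounds. Growth inhibition was scored against vehicle-treated controls.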
# [15] = NCI Yeast Anticancer Drug Screen. Data for the mlh1 rad18 strain (AID 175); details: S. cerevisiae mlh1 rad18 strain growth inhibition, stronger effect = higher value
# Summary of the method: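 Growth inhibition of the yeast strain was measured after compound exposure and expressed relative to vehicle-treated controls. The strain carries defined defects in DNA damage repair.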
# [16] = NCI Yeast Anticancer Drug Screen. Data for the rad18 strain (AID 177); details: S. cerevisiae rad18 mutant growth inhibition, stronger effect = higher value
# Summary of the method: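 Yeast carrying a defined DNA damage repair alteration were exposed to compounds. Growth inhibition was expressed relative to vehicle-treated controls.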
# [17] = at 5.0 µM (retest, dose inferred, filed as 0.5)
# [18] = at 50.0 µM (retest, dose inferred, filed as 5.0)
smiles,measurement,setting,value
NNC(=S)Nc1cccc(Cl)c1,growth inhibition,[1]; at 1.2 µM,-16%
same,growth inhibition,[1]; at 3.7 µM,-26%
same,growth inhibition,[1]; at 11.0 µM,-16%
same,growth inhibition,[1]; at 33.0 µM,6%
same,growth inhibition,[1]; at 100.0 µM,79% (active)
same,growth inhibition,[2]; at 1.2 µM,-8%
same,growth inhibition,[2]; at 3.7 µM,-8%
same,growth inhibition,[2]; at 11.0 µM,-14%
same,growth inhibition,[2]; at 33.0 µM,14%
same,growth inhibition,[2]; at 100.0 µM,86% (active)
same,growth inhibition,[3]; at 1.2 µM,-29%
same,growth inhibition,[3]; at 3.7 µM,-28%
same,growth inhibition,[3]; at 11.0 µM,-31%
same,growth inhibition,[3]; at 33.0 µM,-55%
same,growth inhibition,[3]; at 100.0 µM,-47%
same,growth inhibition,[4]; at 1.2 µM,-18%
same,growth inhibition,[4]; at 3.7 µM,-19%
same,growth inhibition,[4]; at 11.0 µM,20%
same,growth inhibition,[4]; at 33.0 µM,68%
same,growth inhibition,[4]; at 100.0 µM,97% (active)
same,growth inhibition,[5]; at 1.2 µM,-33%
same,growth inhibition,[5]; at 3.7 µM,-36%
same,growth inhibition,[5]; [17],58%
same,growth inhibition,[5]; at 11.0 µM,-20%
same,growth inhibition,[5]; at 33.0 µM,27%
same,growth inhibition,[5]; [18],58%
same,growth inhibition,[5]; at 50.0 µM,76% (active)
same,growth inhibition,[5]; at 100.0 µM,92% (active)
same,growth inhibition,[6]; at 1.2 µM,-54%
same,growth inhibition,[6]; at 3.7 µM,-41%
same,growth inhibition,[6]; [17],63%
same,growth inhibition,[6]; at 11.0 µM,-40%
same,growth inhibition,[6]; at 33.0 µM,-5%
same,growth inhibition,[6]; [18],58%
same,growth inhibition,[6]; at 50.0 µM,78.6% (active)
same,growth inhibition,[6]; at 100.0 µM,91% (active)
same,growth inhibition,[7]; at 1.2 µM,-27%
same,growth inhibition,[7]; at 3.7 µM,-25%
same,growth inhibition,[7]; at 11.0 µM,-28%
same,growth inhibition,[7]; at 33.0 µM,26%
same,growth inhibition,[7]; at 100.0 µM,95% (active)
same,growth inhibition,[8]; [17],9%
same,growth inhibition,[8]; [18],97% (active)
same,growth inhibition,[9]; at 1.2 µM,0%
same,growth inhibition,[9]; at 3.7 µM,15%
same,growth inhibition,[9]; at 11.0 µM,-3%
same,growth inhibition,[9]; at 33.0 µM,3%
same,growth inhibition,[9]; at 100.0 µM,71% (active)
same,growth inhibition,[10]; [17],66%
same,growth inhibition,[10]; [18],96% (active)
same,growth inhibition,[11]; at 1.2 µM,-12%
same,growth inhibition,[11]; at 3.7 µM,-9%
same,growth inhibition,[11]; [17],31%
same,growth inhibition,[11]; at 11.0 µM,-9%
same,growth inhibition,[11]; at 33.0 µM,35%
same,growth inhibition,[11]; [18],95% (active)
same,growth inhibition,[11]; at 100.0 µM,90% (active)
same,growth inhibition,[12]; at 1.2 µM,-27%
same,growth inhibition,[12]; at 3.7 µM,-23%
same,growth inhibition,[12]; at 11.0 µM,-25%
same,growth inhibition,[12]; at 33.0 µM,8%
same,growth inhibition,[12]; at 100.0 µM,87% (active)
same,growth inhibition,[13]; at 1.2 µM,-6%
same,growth inhibition,[13]; at 3.7 µM,-17%
same,growth inhibition,[13]; at 11.0 µM,-8%
same,growth inhibition,[13]; at 33.0 µM,45%
same,growth inhibition,[13]; at 100.0 µM,95% (active)
same,growth inhibition,[14]; at 1.2 µM,-18%
same,growth inhibition,[14]; at 3.7 µM,-22%
same,growth inhibition,[14]; at 11.0 µM,-8%
same,growth inhibition,[14]; at 33.0 µM,32%
same,growth inhibition,[14]; at 100.0 µM,89% (active)
same,growth inhibition,[15]; [17],40%
same,growth inhibition,[15]; [18],54%
same,growth inhibition,[15]; at 50.0 µM,75.1% (active)
same,growth inhibition,[16]; at 1.2 µM,-17%
same,growth inhibition,[16]; at 3.7 µM,-11%
same,growth inhibition,[16]; at 11.0 µM,-6%
same,growth inhibition,[16]; at 33.0 µM,24%
same,growth inhibition,[16]; at 100.0 µM,88% (active)
